According to PubChem BioAssay:
The source made the active and inactive calls.

Columns and labels:
[1] = test system: Plasmodium falciparum Sir2 (PF13_0152, Sir2A); experiment: Plasmodium falciparum Sir2A binding compounds – biochemical, small-molecule microarray, 635 nm fluorescence, primary screen (AID 1098); settings: fluorescence 635 nm, higher = more signal;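 note: score merges spot fluorescence intensity with its signal-to-noise ratio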
[2] = probe aDKK1 binding to arrayed compounds – biochemical, biotinylated probe, 635/667 nm fluorescence, primary screen (AID 1099); settings: small-molecule microarray, higher = more signal;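 note: score merges 667nm spot fluorescence with signal to noise across triplicate slides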
[3] = probe aCHRDL2 binding to arrayed compounds – biochemical, biotinylated probe, 635/667 nm fluorescence, primary screen (AID 1100); settings: small-molecule microarray, higher = more signal
[4] = change in splice reporter luminescence, either direction, cell-based, HEK293, spliceosome inhibition project, primary screen (AID 1101); settings: HEK293 splicing luciferase reporter, 24 h, higher = more signal, called active from +8 up or from −8 down;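 note: HEK293 cells carrying a splicing-competent luciferase reporter gene; test concentration not given here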
[5] = target: Fibroblast growth factor 10 (Homo sapiens) (UniProt O15520); experiment: compounds binding fibroblast growth factor 10 – biochemical, small-molecule microarray, 635 nm fluorescence, primary screen (AID 1102); settings: FGF10 binding, fluorescence 635 nm, higher = more signal
[6] = test system: glycogen synthase kinase-3 (GSK3A per assay name; protocol says GSK3B); experiment: compounds binding glycogen synthase kinase-3 – biochemical, small-molecule microarray, 635 nm fluorescence, GSK3A, primary screen (AID 1103); settings: fluorescence 635 nm, higher = more signal; note: the record names both GSK3A and GSK3B
[7] = target: Epidermal growth factor receptor (Homo sapiens) (UniProt P00533); experiment: compounds binding epidermal growth factor receptor – biochemical, small-molecule microarray, 635 nm fluorescence, primary screen (AID 1104); settings: EGFR binding, higher = more signal;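 note: score merges 667 nm emission intensity with spot signal to noise over triplicate slides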
[8] = target: Follistatin-related protein 3 (Homo sapiens) (UniProt O95633); experiment: compounds binding follistatin-related protein 3 – biochemical, small-molecule microarray, 635 nm fluorescence, primary screen (AID 1105); settings: FSTL3 binding, higher = more signal;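 note: score merges emission near 667 nm and signal to noise per printed spot across three slides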
[9] = target: Dickkopf-related protein 1 (Homo sapiens) (UniProt O94907); experiment: small molecules binding DKK1 protein – biochemical, small-molecule microarray, 635 nm fluorescence scan, primary screen (AID 1106); settings: higher = more signal;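 note: score merges emission near 667 nm with signal to noise over three replicate slides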
[10] = test system: Inhibin beta A chain (activin A); experiment: small molecules binding activin A – biochemical, small-molecule microarray, 635 nm fluorescence scan, primary screen (AID 1107); settings: INHBA, higher = more signal;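 note: mouse activin A protein probed at 4.33 µg/mL on printed slides; score merges bound-protein fluorescence near 667 nm with spot signal-to-noise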
[11] = test system: Human papillomavirus type 1a protein E7 (residues 44-93); experiment: small molecules binding HPV E7 44-93 – biochemical, small-molecule microarray, residues 44-93, 635 nm fluorescence, primary screen (AID 1108); settings: fluorescence 635 nm, higher = more signal;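 note: E7 fragment applied at 1 µg/mL in TBST for 1 h at 4 C; score combines spot fluorescence with its signal to noise ratio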
[12] = hepatitis C replication reporter changes, two-sided – Huh7 cells, luciferase reporter, HCV replication inhibitor project, primary screen (AID 1109); settings: Huh7 HCV replicon luciferase reporter, 48 h; higher = more signal;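 note: huh7 hepatoma cells harbouring a luciferase neomycin HCV replicon reporter; luciferase luminescence as measure of HCV replicon replication; test concentration not given here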
[13] = target: Left-right determination factor 2 (Homo sapiens) (UniProt O00292); experiment: small molecules binding LEFTY2 protein – biochemical, small-molecule microarray, 635 nm fluorescence scan, primary screen (AID 1110); settings: higher = more signal
[14] = target: Calmodulin-1 (Homo sapiens) (UniProt P0DP23); experiment: small molecules binding calmodulin-1 with EGTA – biochemical, small-molecule microarray, Cy5-labelled CALM1, profiling panel (AID 1111); settings: Cy5-CALM1 binding fluorescence, higher = more signal;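 note: labelled calmodulin applied in Tris saline Tween buffer holding calcium plus EGTA and DTT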
[15] = target: Calmodulin-1 (Homo sapiens) (UniProt P0DP23); experiment: small molecules binding Ca-loaded calmodulin-1 – biochemical, small-molecule microarray, Cy5-labelled CALM1, plus calcium, artefact control for SMM control-protein annotation, profiling panel (AID 1112); settings: Cy5-CALM1 binding fluorescence, higher = more signal;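 note: score merges spot fluorescence with signal to noise from triplicate slides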
[16] = probe aWnt5a binding to arrayed compounds – biochemical, biotinylated probe, 635/667 nm fluorescence, primary screen (AID 1113); settings: small-molecule microarray, higher = more signal;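 note: score merges 667 nm fluorescence intensity with signal-to-noise per printed feature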
[17] = probe aShh binding to arrayed compounds – biochemical, biotinylated probe, 635/667 nm fluorescence, primary screen (AID 1114); settings: small-molecule microarray, higher = more signal;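 note: probe is biotin-labelled aShh protein from a stem cell growth factor screen; measures binding of labelled protein to compounds printed on the slide; score merges feature fluorescence at 667 nm with signal-to-noise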
[18] = probe aNog binding to arrayed compounds – biochemical, biotinylated probe, 635/667 nm fluorescence, primary screen (AID 1115); settings: small-molecule microarray, higher = more signal;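 note: probe is biotinylated aNog protein used at 0.15 µg/mL for 1 h at 4 C; z-score combines 667 nm fluorescence of each spot with its signal to noise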
[19] = target: Torsin-1A-interacting protein 1 (Homo sapiens) (UniProt Q5JTV8); experiment: compound microarray binding of lysate hLAP1 – cell lysate, small-molecule microarray, COS7 lysate, 635/667 nm fluorescence, primary screen (AID 1116); settings: 635 nm fluorescence, higher = more signal
[20] = target: Alpha-bungarotoxin (Bungarus multicinctus) (UniProt P60615); experiment: compounds binding labelled alpha-BTX control protein – biochemical, small-molecule microarray, Alexa647 label, 635/667 nm fluorescence, artefact control for SMM control protein annotation, profiling panel (AID 1117); settings: alpha-BTX-A647 binding fluorescence, higher = more signal
Alpha-bungarotoxin (Bungarus multicinctus), sequence (P60615 whole entry, looked up): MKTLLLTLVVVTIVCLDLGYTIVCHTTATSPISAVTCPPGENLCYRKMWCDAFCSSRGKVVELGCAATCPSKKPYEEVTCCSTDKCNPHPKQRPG

Left-right determination factor 2 (Homo sapiens), sequence (O00292 whole entry, looked up): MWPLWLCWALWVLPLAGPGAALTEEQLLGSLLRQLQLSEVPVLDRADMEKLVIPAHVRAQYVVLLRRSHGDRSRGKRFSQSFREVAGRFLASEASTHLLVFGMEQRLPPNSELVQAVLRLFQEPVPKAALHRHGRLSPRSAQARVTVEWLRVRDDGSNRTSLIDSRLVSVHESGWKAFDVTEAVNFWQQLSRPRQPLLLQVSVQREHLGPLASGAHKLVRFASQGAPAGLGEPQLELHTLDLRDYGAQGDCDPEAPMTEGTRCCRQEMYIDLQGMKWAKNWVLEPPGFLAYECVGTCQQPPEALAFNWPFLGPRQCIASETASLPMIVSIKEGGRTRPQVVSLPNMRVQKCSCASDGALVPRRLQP
Dickkopf-related protein 1 (Homo sapiens), sequence (O94907 whole entry, looked up): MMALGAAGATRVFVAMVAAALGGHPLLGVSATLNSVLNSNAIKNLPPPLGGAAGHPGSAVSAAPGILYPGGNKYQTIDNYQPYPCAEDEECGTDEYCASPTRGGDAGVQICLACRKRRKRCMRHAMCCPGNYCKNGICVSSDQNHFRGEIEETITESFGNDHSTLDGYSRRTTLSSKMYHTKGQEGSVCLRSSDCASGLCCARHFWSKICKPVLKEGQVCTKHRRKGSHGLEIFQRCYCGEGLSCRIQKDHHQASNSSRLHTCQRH
Torsin-1A-interacting protein 1 (Homo sapiens), sequence (Q5JTV8 whole entry, looked up): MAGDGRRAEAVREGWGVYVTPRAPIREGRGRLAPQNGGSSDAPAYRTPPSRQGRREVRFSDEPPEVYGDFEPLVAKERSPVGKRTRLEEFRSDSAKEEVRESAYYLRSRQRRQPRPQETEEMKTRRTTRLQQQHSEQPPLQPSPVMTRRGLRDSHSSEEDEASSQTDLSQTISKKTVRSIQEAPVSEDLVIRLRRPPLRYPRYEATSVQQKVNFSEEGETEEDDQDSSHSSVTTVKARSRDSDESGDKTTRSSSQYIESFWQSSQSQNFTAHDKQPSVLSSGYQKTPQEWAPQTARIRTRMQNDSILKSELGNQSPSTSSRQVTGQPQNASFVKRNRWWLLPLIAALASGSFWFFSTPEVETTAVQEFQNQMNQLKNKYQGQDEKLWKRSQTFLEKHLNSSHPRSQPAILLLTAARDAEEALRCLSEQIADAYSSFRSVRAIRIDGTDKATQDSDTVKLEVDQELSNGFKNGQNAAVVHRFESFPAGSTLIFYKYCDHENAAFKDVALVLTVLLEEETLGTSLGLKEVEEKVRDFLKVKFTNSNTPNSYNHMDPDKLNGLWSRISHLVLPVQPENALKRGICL
Fibroblast growth factor 10 (Homo sapiens), sequence (O15520 whole entry, looked up): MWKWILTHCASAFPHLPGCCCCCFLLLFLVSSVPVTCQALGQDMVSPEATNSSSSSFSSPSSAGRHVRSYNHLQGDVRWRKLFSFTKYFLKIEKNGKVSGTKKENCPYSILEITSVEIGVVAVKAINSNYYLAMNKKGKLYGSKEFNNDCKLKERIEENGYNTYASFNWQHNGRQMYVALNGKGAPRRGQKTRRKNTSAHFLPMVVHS
Follistatin-related protein 3 (Homo sapiens), sequence (O95633 whole entry, looked up): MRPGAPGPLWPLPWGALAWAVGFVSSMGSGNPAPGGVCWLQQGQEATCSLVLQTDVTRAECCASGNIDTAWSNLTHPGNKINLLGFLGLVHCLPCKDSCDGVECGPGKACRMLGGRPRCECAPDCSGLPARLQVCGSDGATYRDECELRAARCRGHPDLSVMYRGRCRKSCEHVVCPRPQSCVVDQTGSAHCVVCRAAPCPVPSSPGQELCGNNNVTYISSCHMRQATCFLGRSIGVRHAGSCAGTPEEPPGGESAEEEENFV
Epidermal growth factor receptor (Homo sapiens), sequence (P00533 whole entry, looked up): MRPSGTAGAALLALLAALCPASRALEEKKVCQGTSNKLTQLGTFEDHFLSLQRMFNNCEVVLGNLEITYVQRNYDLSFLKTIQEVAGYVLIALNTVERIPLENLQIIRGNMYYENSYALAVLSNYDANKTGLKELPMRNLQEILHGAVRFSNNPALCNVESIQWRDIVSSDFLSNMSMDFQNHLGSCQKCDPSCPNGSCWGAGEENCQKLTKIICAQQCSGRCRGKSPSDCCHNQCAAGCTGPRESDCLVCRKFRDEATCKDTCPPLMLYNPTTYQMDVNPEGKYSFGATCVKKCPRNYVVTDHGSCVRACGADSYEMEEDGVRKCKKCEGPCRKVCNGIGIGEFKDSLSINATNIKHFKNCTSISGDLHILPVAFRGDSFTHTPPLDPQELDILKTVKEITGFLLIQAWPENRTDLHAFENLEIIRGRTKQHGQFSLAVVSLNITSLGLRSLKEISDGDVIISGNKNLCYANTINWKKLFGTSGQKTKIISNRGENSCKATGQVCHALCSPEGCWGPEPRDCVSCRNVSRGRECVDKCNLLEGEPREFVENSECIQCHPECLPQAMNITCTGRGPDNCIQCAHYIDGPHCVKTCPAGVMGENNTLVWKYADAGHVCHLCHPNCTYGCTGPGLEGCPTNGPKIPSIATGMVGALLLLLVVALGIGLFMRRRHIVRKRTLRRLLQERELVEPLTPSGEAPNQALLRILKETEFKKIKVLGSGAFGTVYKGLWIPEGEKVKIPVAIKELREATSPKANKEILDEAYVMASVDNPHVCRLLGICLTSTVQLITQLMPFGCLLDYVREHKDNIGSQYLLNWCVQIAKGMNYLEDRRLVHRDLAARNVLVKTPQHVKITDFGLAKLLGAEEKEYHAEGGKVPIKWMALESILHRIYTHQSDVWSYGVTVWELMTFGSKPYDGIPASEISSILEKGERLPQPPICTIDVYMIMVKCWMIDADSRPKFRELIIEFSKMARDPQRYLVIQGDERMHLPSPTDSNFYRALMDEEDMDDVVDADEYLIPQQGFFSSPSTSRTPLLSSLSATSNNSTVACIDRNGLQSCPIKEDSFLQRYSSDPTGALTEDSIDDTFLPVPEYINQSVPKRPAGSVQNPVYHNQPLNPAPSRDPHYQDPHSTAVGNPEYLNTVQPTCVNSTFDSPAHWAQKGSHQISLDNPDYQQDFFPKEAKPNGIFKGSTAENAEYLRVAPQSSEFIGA

SMILES	composite z-score [1]	composite z-score [2]	composite z-score [3]	z-score [4]	composite z-score [5]	composite z-score [6]	composite z-score [7]	composite z-score [8]	composite z-score [9]	composite z-score [10]	composite z-score [11]	z-score [12]	composite z-score [13]	composite z-score [14]	composite z-score [15]	composite z-score [16]	composite z-score [17]	composite z-score [18]	composite z-score [19]	composite z-score [20]
COc1ccc([Si](C)(C)[C@H]2[C@H](CCO)O[C@@]3(C(=O)N(Cc4ccc(N(C=O)c5ccccc5)cc4)c4ccccc43)[C@@H]2C)cc1	-0.0179	-0.214	0.479	-1.07 (inactive)	-0.697	-1.09	-0.969	-0.251	-0.36	0.213	-0.2	-4.65	-0.677	0.625	1.01	-0.124	-0.0553	-0.14	0.34	0.158
COCCOC(=O)N1C(=O)[C@@]2(c3ccccc31)[C@H](c1ccccc1OCCO)N1[C@H](c3ccccc3)[C@H](c3ccccc3)OC(=O)[C@H]1[C@@H]2C(=O)N1CCN(c2ncccn2)CC1	1.21	0.386	0.72	-0.869 (inactive)	0.357	0.852	0.792	0.555	0.471	-0.0468	0.771	-2.73	0.567	1.69	0.614	-0.096	0.199	0.441	1.24	1.46
COC(=O)C(CC#Cc1ccc2c(c1)[C@]1(C(=O)N2)[C@H](c2ccc(OCCO)cc2)N2[C@H](c3ccccc3)[C@H](c3ccccc3)OC(=O)[C@H]2[C@@H]1C(=O)N1CCc2cc(OC)c(OC)cc2C1)C(=O)OC	1.47	0.508	0.381	-0.369 (inactive)	1.4	1.32	0.485	1.41	0.506	1.18	1.4	-1.01	0.459	1.66	0.236	0.296	0.191	-0.422	1.58	1.77
COc1cc2c(cc1O)C(C1CC1)N(Cc1sc3ccccc3c1Cl)CC2 (stereo not given)	1.25	0.147	0.652	-1.57 (inactive)	-0.326	0.135	-0.0122	-0.05	-0.467	1.48	1.39	-2.87	-0.423	0.131	0.469	-0.0977	0.0062	0.173	1.26	0.281
C=CCN1C(=O)[C@]2(O[C@H](CCn3cc([C@H](O)c4ccccc4)nn3)[C@@H]([Si](C)(C)c3ccc(OC)cc3)[C@@H]2C)c2ccccc21	0.474	-0.291	0.414	3.39 (inactive)	-0.364	-0.781	-1.25	-0.581	-0.651	0.162	-1.22	-2.71	-0.901	-0.525	0.227	-0.124	-0.0146	-0.223	-0.252	-1.56
